In the supplement of paper PMC12669032:

Each compound was assayed on Roseburia intestinalis (assay: growth AUC relative to DMSO control (median of replicates) (fraction); higher = more growth (less inhibition), active = hit call of the paper). Conditions: 20 µM; 24 h;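 active = AUC reduced over 20% with Padj below 0.05 in at least 2 of 3 replicates; inactive = otherwise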.
Procedure, shortened: (§1)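 Three biological replicates, each grown on a separate day, were combined as a median for every value. In each, a gut bacterial monoculture in mGAM started at OD600 0.05 and grew anaerobically at 37 °C with 20 µM compound (1% DMSO), with OD600 read hourly over 24 h. Area under the growth curve was normalised against the plate median of solvent-only wells, or against row and column medians on the industrial chemical plate, after the minimum OD was set to 0.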

Row | Structure (SMILES) | growth AUC
1 | CNC(=O)CSP(=O)(OC)OC | 1.02 (inactive)
2 | CC[C@H]1CCCC(O[C@H]2CC[C@H](N(C)C)[C@@H](C)O2)[C@@H](C)C(=O)C2=C[C@@H]3[C@@H](C=C(C)[C@@H]4C[C@@H](O[C@@H]5O[C@@H](C)[C@H](OC)[C@@H](OC)[C@H]5OC)C[C@@H]34)[C@@H]2CC(=O)O1.CC[C@H]1CCCC(O[C@H]2CC[C@H](N(C)C)[C@@H](C)O2)[C@@H](C)C(=O)C2=C[C@@H]3[C@@H](C=C[C@@H]4C[C@@H](O[C@@H]5O[C@@H](C)[C@H](OC)[C@@H](OC)[C@H]5OC)C[C@@H]34)[C@@H]2CC(=O)O1 (stereo partly drawn) | 1.03 (inactive)
3 | CC[C@H](C)[C@H]1O[C@]2(C=C[C@@H]1C)C[C@@H]1C[C@@H](C/C=C(\C)[C@@H](O[C@H]3C[C@H](OC)[C@@H](O[C@H]4C[C@H](OC)[C@@H](NC)[C@H](C)O4)[C@H](C)O3)[C@@H](C)/C=C/C=C3\CO[C@@H]4[C@H](O)C(C)=C[C@@H](C(=O)O1)[C@]34O)O2.O=C(O)c1ccccc1 | 0.0307 (active)
4 | O=c1oc2ccccc2c(O)c1C1CC(c2ccc(OCc3ccc(C(F)(F)F)cc3)cc2)Cc2ccccc21 (mixture of isomers) | 0.411 (active)
5 | CC(C)OC(=O)C(C(=O)OC(C)C)=C1SCCS1 | 1.06 (inactive)
6 | CCCN(CCC)N=O | 0.988 (inactive)
7 | CS(=O)(=O)c1ccc(C(=O)C2C(=O)CCCC2=O)c(Cl)c1 | 1.04 (inactive)
8 | Cc1cnc2c(C(=O)O)c(Cl)ccc2c1 | 0.937 (inactive)
9 | COc1cnc(OC)n2nc(NS(=O)(=O)c3c(OCC(F)F)cccc3C(F)(F)F)nc12 | 1.01 (inactive)
10 | COP(=S)(OC)Oc1ccc(S(=O)(=O)N(C)C)cc1 | 0.971 (inactive)
11 | COP(=S)(OC)Oc1cc(Cl)c(I)cc1Cl | 0.974 (inactive)
12 | ClC1=C(Cl)C2(Cl)C3C(Cl)C=CC3C1(Cl)C2(Cl)Cl (stereo not drawn) | 0.918 (inactive)
13 | COC(=O)C(Cl)Cl | 0.918 (inactive)
14 | CCOC(=O)C(O)(c1ccc(Cl)cc1)c1ccc(Cl)cc1 | 1.03 (inactive)
15 | CN=C=S | 0.997 (inactive)
16 | CCCCCCCCSC(=O)Oc1cc(Cl)nnc1-c1ccccc1 | 1.06 (inactive)
17 | Cc1ccccc1[N+](=O)[O-] | 0.969 (inactive)
18 | CCOP(=S)(OCC)SCSc1ccc(Cl)cc1 | 0.939 (inactive)
19 | CC(C)Nc1nc(Cl)nc(NC(C)C)n1 | 0.962 (inactive)
20 | CCOC(=O)CC(SP(=S)(OC)OC)C(=O)OCC (stereo not drawn) | 0.99 (inactive)

Row | Structure (SMILES) | growth AUC
21 | O=C(O)c1c(Cl)ccc2cc(Cl)cnc12 | 0.978 (inactive)
22 | Cc1cc(C(C#N)c2ccc(Cl)cc2)c(Cl)cc1NC(=O)c1cc(I)cc(I)c1O (stereo not drawn) | 0.15 (active)
23 | CCOP(=S)(OCC)Oc1nc(Cl)c(Cl)cc1Cl | 1.01 (inactive)
24 | CCCOC(=O)c1ccccc1C(=O)OCCC | 1.1 (inactive)
25 | O=C(O)c1cc(Oc2ccc(C(F)(F)F)cc2Cl)ccc1[N+](=O)[O-] | 0.963 (inactive)
26 | CC(C)=CC1C(C(=O)OCc2cccc(Oc3ccccc3)c2)C1(C)C (mixture of isomers) | 0.908 (inactive)
27 | CCOC(=O)c1cn2nc(OP(=S)(OCC)OCC)cc2nc1C | 0.981 (inactive)
28 | CCO/N=C(\CC)C1=C(O)CC(c2c(C)cc(C)cc2C)CC1=O (stereo not drawn) | 0.945 (inactive)
29 | COC(C)(C)CCCC(C)C/C=C/C(C)=C/C(=O)OC(C)C (stereo not drawn) | 1.01 (inactive)
30 | COP(=O)(OC)SCn1c(=O)oc2cc(Cl)cnc21 | 1.06 (inactive)
31 | Oc1c(Br)cc(Br)cc1Br | 1.08 (inactive)
32 | CC(C)NC(=O)N1CC(=O)N(c2cc(Cl)cc(Cl)c2)C1=O | 1.07 (inactive)
33 | CCCOCCN(C(=O)CCl)c1c(CC)cccc1CC | 0.947 (inactive)
34 | Cl.NC1=NCCN1Cc1ccc(Cl)nc1 | 0.963 (inactive)
35 | COc1ccc(/C(=C/C(=O)N2CCOCC2)c2ccc(Cl)cc2)cc1OC | 1.06 (inactive)
36 | O=c1c2cc(F)ccc2nc(-n2cncn2)n1-c1ccc(Cl)cc1Cl | 0.975 (inactive)
37 | CCCCCCCCCc1ccc(O)cc1 | 0.897 (inactive)
38 | CNC(=O)/C(=N\OC)c1ccccc1Oc1ccccc1 | 0.995 (inactive)
39 | Nc1nc(N)nc(N)n1 | 1.09 (inactive)

The compounds below were run on Streptococcus salivarius in the same assay as above. Conditions: 20 µM; 24 h.
Procedure, shortened: as §1

Row | Structure (SMILES) | growth AUC
40 | CNC(=O)CSP(=O)(OC)OC | 1.01 (inactive)
41 | CC[C@H]1CCCC(O[C@H]2CC[C@H](N(C)C)[C@@H](C)O2)[C@@H](C)C(=O)C2=C[C@@H]3[C@@H](C=C(C)[C@@H]4C[C@@H](O[C@@H]5O[C@@H](C)[C@H](OC)[C@@H](OC)[C@H]5OC)C[C@@H]34)[C@@H]2CC(=O)O1.CC[C@H]1CCCC(O[C@H]2CC[C@H](N(C)C)[C@@H](C)O2)[C@@H](C)C(=O)C2=C[C@@H]3[C@@H](C=C[C@@H]4C[C@@H](O[C@@H]5O[C@@H](C)[C@H](OC)[C@@H](OC)[C@H]5OC)C[C@@H]34)[C@@H]2CC(=O)O1 (stereo partly drawn) | 0.972 (inactive)
42 | CC[C@H](C)[C@H]1O[C@]2(C=C[C@@H]1C)C[C@@H]1C[C@@H](C/C=C(\C)[C@@H](O[C@H]3C[C@H](OC)[C@@H](O[C@H]4C[C@H](OC)[C@@H](NC)[C@H](C)O4)[C@H](C)O3)[C@@H](C)/C=C/C=C3\CO[C@@H]4[C@H](O)C(C)=C[C@@H](C(=O)O1)[C@]34O)O2.O=C(O)c1ccccc1 | 0.798 (active)
43 | O=c1oc2ccccc2c(O)c1C1CC(c2ccc(OCc3ccc(C(F)(F)F)cc3)cc2)Cc2ccccc21 (mixture of isomers) | 0.212 (active)
44 | CC(C)OC(=O)C(C(=O)OC(C)C)=C1SCCS1 | 1.02 (inactive)
45 | CCCN(CCC)N=O | 0.967 (inactive)
46 | CS(=O)(=O)c1ccc(C(=O)C2C(=O)CCCC2=O)c(Cl)c1 | 0.994 (inactive)
47 | Cc1cnc2c(C(=O)O)c(Cl)ccc2c1 | 0.969 (inactive)
48 | COc1cnc(OC)n2nc(NS(=O)(=O)c3c(OCC(F)F)cccc3C(F)(F)F)nc12 | 0.959 (inactive)
49 | COP(=S)(OC)Oc1ccc(S(=O)(=O)N(C)C)cc1 | 1.04 (inactive)
50 | COP(=S)(OC)Oc1cc(Cl)c(I)cc1Cl | 0.936 (inactive)
51 | ClC1=C(Cl)C2(Cl)C3C(Cl)C=CC3C1(Cl)C2(Cl)Cl (stereo not drawn) | 0.928 (inactive)
52 | COC(=O)C(Cl)Cl | 0.985 (inactive)
53 | CCOC(=O)C(O)(c1ccc(Cl)cc1)c1ccc(Cl)cc1 | 0.978 (inactive)
54 | CN=C=S | 0.994 (inactive)
55 | CCCCCCCCSC(=O)Oc1cc(Cl)nnc1-c1ccccc1 | 0.963 (inactive)
56 | Cc1ccccc1[N+](=O)[O-] | 1.01 (inactive)
57 | CCOP(=S)(OCC)SCSc1ccc(Cl)cc1 | 1.03 (inactive)
58 | CC(C)Nc1nc(Cl)nc(NC(C)C)n1 | 0.99 (inactive)
59 | CCOC(=O)CC(SP(=S)(OC)OC)C(=O)OCC (stereo not drawn) | 0.939 (inactive)

Row | Structure (SMILES) | growth AUC
60 | O=C(O)c1c(Cl)ccc2cc(Cl)cnc12 | 1.05 (inactive)
61 | Cc1cc(C(C#N)c2ccc(Cl)cc2)c(Cl)cc1NC(=O)c1cc(I)cc(I)c1O (stereo not drawn) | 0.0175 (active)
62 | CCOP(=S)(OCC)Oc1nc(Cl)c(Cl)cc1Cl | 1.06 (inactive)
63 | CCCOC(=O)c1ccccc1C(=O)OCCC | 1.01 (inactive)
64 | O=C(O)c1cc(Oc2ccc(C(F)(F)F)cc2Cl)ccc1[N+](=O)[O-] | 0.987 (inactive)
65 | CC(C)=CC1C(C(=O)OCc2cccc(Oc3ccccc3)c2)C1(C)C (mixture of isomers) | 0.951 (inactive)
66 | CCOC(=O)c1cn2nc(OP(=S)(OCC)OCC)cc2nc1C | 0.981 (inactive)
67 | CCO/N=C(\CC)C1=C(O)CC(c2c(C)cc(C)cc2C)CC1=O (stereo not drawn) | 0.967 (inactive)
68 | COC(C)(C)CCCC(C)C/C=C/C(C)=C/C(=O)OC(C)C (stereo not drawn) | 1.01 (inactive)
69 | COP(=O)(OC)SCn1c(=O)oc2cc(Cl)cnc21 | 0.978 (inactive)
70 | Oc1c(Br)cc(Br)cc1Br | 0.959 (inactive)
71 | CC(C)NC(=O)N1CC(=O)N(c2cc(Cl)cc(Cl)c2)C1=O | 1.05 (inactive)
72 | CCCOCCN(C(=O)CCl)c1c(CC)cccc1CC | 0.952 (inactive)
73 | Cl.NC1=NCCN1Cc1ccc(Cl)nc1 | 1.01 (inactive)
74 | COc1ccc(/C(=C/C(=O)N2CCOCC2)c2ccc(Cl)cc2)cc1OC | 0.987 (inactive)
75 | O=c1c2cc(F)ccc2nc(-n2cncn2)n1-c1ccc(Cl)cc1Cl | 1.02 (inactive)
76 | CCCCCCCCCc1ccc(O)cc1 | 0.927 (inactive)
77 | CNC(=O)/C(=N\OC)c1ccccc1Oc1ccccc1 | 0.999 (inactive)
78 | Nc1nc(N)nc(N)n1 | 1.02 (inactive)
